Calb biofilm kill = clotrimazole potentiators killing Candida biofilms, primary screen, with clotrimazole, Alamar Blue. C. albicans biofilm + clotrimazole. inhibition, % at 6 µM. 85,000 tested, 0.14% active;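 active = inhibition above 20%; inactive = inhibition below 20%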;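 note: preformed 24 hr biofilms exposed to compound for 48 hr; 0% = biofilm without compound and 100% = blank killed by clotrimazole plus chlorhexidine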
MT1-MMP txn act = MT1-MMP promoter reporter activation – cell-based, luciferase luminescence, primary screen | HT1080 MT1-MMP promoter luciferase reporter, overnight; hits give high values | activation factor at 10 µM | 86,000 tested, 0.16% active | AID 750, 2007;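 active = activation factor of at least 2 for MT1-MMP transcription at 10 µM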
ERa SRC1 inh = ERα–SRC-1 coactivator interaction inhibitors, primary screen, biochemical, TR-FRET, ERα LBD, estradiol-bound; Estrogen receptor (Homo sapiens), P03372; inhibition, % at 25.6 µM; TR-FRET ER-alpha LBD / SRC-1 peptide; 86,000 tested, 1.7% active; in the data active = inhibition above about 50%;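 note: 0% = receptor plus peptide control and 100% = peptide only without receptor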
ERa SRC1 pot = enhancers of ERα–SRC-1 coactivator binding, primary screen, biochemical, TR-FRET, ERα LBD, low estradiol; AID 639, 2007; coactivator binding (% of control), % at 25.6 µM; TR-FRET ERalpha-LBD/SRC-Cy5 coactivator binding, 2 h; 100 = basal binding, no effect; 86,000 tested, 1.3% active; in the data active = activity above about 200%;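 note: binding measured in presence of low estradiol as agonist stimulus; 0% = peptide alone without receptor and 100% = receptor with peptide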
ERb SRC1 inh = inhibitors of ERβ-SRC1 coactivator interaction, primary screen, biochemical, TR-FRET, ERβ LBD, SRC-1 peptide; Estrogen receptor beta (Homo sapiens), Q92731; TR-FRET ER-beta LBD / SRC1-Cy5 peptide binding; receptor agonist-loaded with 1 µM estradiol; inhibition, % at 25.6 µM; 86,000 tested, 1.3% active; AID 633, 2007;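 active = compounds whose percent inhibition of the receptor-coactivator binding signal exceeds about 50% in the single-dose screen, limit read from the data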;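 note: 0% = receptor plus peptide wells without compound and 100% = peptide-only wells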
EphB4 antag = EphB4-ephrin-B2 interaction antagonists, primary screen, biochemical, TNYL-RAW peptide probe, fluorescence polarization; 97,000 tested, 0.15% active; AID 720, 2007; EphB4 LBD / TNYL-RAW-Alexa532 peptide; inhibition, % at 7 µM;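 active = inhibition above the screen-wide mean inhibition plus 3 SD, cut at about 15% in these data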;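 note: 0% = DMSO wells and 100% = excess unlabeled TNYL-RAW peptide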
The depositor's hits bear a star; . = no result shown; [ ] = another dose, or the depositor's remark. Sampled rows, rich in hits. Any-hit rate of the full collection: about 3.2%.

SMILES	Calb biofilm kill	MT1-MMP txn act	ERa SRC1 inh	ERa SRC1 pot	ERb SRC1 inh	EphB4 antag
CCn1c(SCC(=O)Nc2ccc(NC(=O)c3ccco3)c(OC)c2)nc2ccccc2c1=O	3	1.1	65*	154	43	-2
Clc1ccc(-n2nnnc2Sc2ncnc3sccc23)cc1	2	1	-11	95	-13	5
COc1ccc(C(=O)Nc2sc3c(c2C(=O)NCc2ccco2)CCCC3)cc1OC	6	1.2	10	228*	11	5
NC(=O)c1sc2nc3c(c(-c4ccc(Cl)cc4)c2c1N)CCCC3	3	1.2	11	252*[fluorescence artefact?]	21	2
CC(C)Cn1c(CN2C(=O)c3ccccc3C2=O)nc2ccccc2c1=O	3	1.2	29	370*[fluorescence artefact?]	25	0
CCC(C)(C(=O)NC1CCCC1)N(C(=O)c1ccccn1)c1ccccc1 (stereo not drawn)	2	1.2	1	112	4	-4
CCC1(C)N=C(c2ccc3c(c2)OCO3)CC(c2ccccc2O)N1 (stereo not drawn)	1	2.4*	11	78	-7	-1
CC(=O)c1ccc(NC(=O)c2cnn3c(C(F)F)cc(C4CC4)nc23)cc1	2	1.1	26	184	23	4
CCc1nnc(NC(=O)CSc2nc3c(cc2C#N)CCCC3)s1	13	0.7	-20	510*[fluorescence artefact?]	-10	-4
C(=N\n1cnnc1)/c1ccc(OCc2cccc3ccccc23)cc1	4	1.4	7	81	12	-2
O=C(Nc1cccc(C(F)(F)F)c1)c1cc2ncc(Br)cn2n1	4	1.1	45	124	47	-4
COC(=O)C1(CC(C)C)C=CC[N+]1(C)C (stereo not drawn)	.	1.1	.	.	.	.
CC1(C)Cc2c(sc3c2c2ncnn2c2nnc(SCC(=O)NCc4ccco4)n32)CO1	7	1.1	-2	116	74*[fluorescence artefact?]	3
O=C(Nc1ccccc1N1CCCC1)c1cc2ccccc2o1	2	2*	-2	115	1	5
CC(C)c1ccc(NC(=O)CSc2nc3c(c(=O)[nH]2)CCC3)cc1	4	1.3	100*[fluorescence artefact?]	120	5	.
COC(=O)CSc1nc2c(c(-c3ccc(C)o3)c1C#N)CCCC2	-3	1	1	95	2	0
N#Cc1c(SCC(N)=O)nsc1SCc1ccccc1Cl	10	1.1	11	105	99*[fluorescence artefact?]	6
CCOC(=O)Cc1csc(NC(=O)Cc2cccs2)n1	10	1.3	90*[fluorescence artefact?]	19	75*	-3
CCCC(=O)Nc1cccc(NC(=O)CN2CCN(c3ccccc3OC)CC2)c1	6	1.1	99*[fluorescence artefact?]	126	-1	.
COc1cccc(-c2ccc(-c3noc(-c4cccs4)n3)c(OC)n2)c1	1	.	14	310*[fluorescence artefact?]	17	4
O=C(COC(=O)CCS(=O)(=O)c1ccc(Cl)cc1)Nc1ncc(Cl)cc1Cl	6	1.2	-5	101	0	-2
CSCCC1NC(=O)NC1=O (stereo not drawn)	.	1.1	62*	94	-3	.
CCc1ccc2[nH]c(=O)c(CN(Cc3ccc4c(c3)OCO4)C(=O)c3ccco3)cc2c1	4	1.2	74*	74	41	4
CCOc1ccc(NC(=O)CNC(=O)c2cn(-c3ccccc3OC)c(=O)c3ccccc23)cc1	1	1.1	1	70	3	-1
Cc1ccc(Nc2nnns2)cc1C	7	1.1	-28	82	-5	-2
SMILES	Calb biofilm kill	MT1-MMP txn act	ERa SRC1 inh	ERa SRC1 pot	ERb SRC1 inh	EphB4 antag
COc1ccc(-n2c(SCC(=O)Nc3nccs3)nc3sc4c(c3c2=O)CCN(C)C4)cc1	5	1.1	51*	182	25	-3
O=C(NCc1ccco1)c1ccc(Cn2c(=O)c3ccccc3n(Cc3cccc(F)c3)c2=O)cc1	1	1.1	67*[fluorescence artefact?]	24	47	-3
C#CC[N+]1(CC#Cc2ccccc2)CCCC1	.	.	.	.	.	1
Cc1cc(C(=O)CSc2nnc(Nc3ccccc3F)s2)c(C)n1CC1CCCO1 (stereo not drawn)	4	1.2	-1	107	7	15*
CCCCSc1nnc2c(n1)[nH]c1ccccc12	-3	1	56*	157	44	11
O=C(NCc1ccco1)c1nn2c(C(F)(F)F)cc(-c3cccs3)nc2c1Br	-1	.	59*	157	44	5
Cc1nnc2sc(-c3ccc(NC(=O)c4cccnc4)cc3)nn12	12	1.2	3	81	-1	2
CC1=N/C(=C/c2ccc([N+](=O)[O-])cc2)C(=O)N1c1ccc(Cl)cc1Cl	3	1	-10	101	-21	6
O=S(=O)(c1ccc(Oc2ccc(-c3nnco3)cc2)nc1)N1CCC(Cc2ccccc2)CC1	-4	1	75*[fluorescence artefact?]	99	31	-9
COC(=O)C(NC(C)=O)(Nc1nc2c(C)cc(C)cc2s1)C(F)(F)F (stereo not drawn)	5	1.3	-12	89	-9	5
CCN(CC)CCNS(=O)(=O)c1ccc2[nH]cc(C(=O)O)c(=O)c2c1	.	.	.	.	.	11
Cc1c(C(=O)Nc2ccncc2)sc2nc(-c3ccc(F)cc3)cn12	32*	1	-6	367*[fluorescence artefact?]	7	.
CCCCCn1c(=NC(C)=O)c(C#N)cc2c(=O)n3cccc(C)c3nc21	7	1.3	30	83	25	.
COc1cc(NC(=O)c2ccccc2)c(OC)cc1NC(C)=O	0	1.1	-45	88	-4	5
COc1cc(CCC(=O)OCC(=O)Nc2ncc(Cl)cc2Cl)cc(OC)c1OC	-2	1	56*[fluorescence artefact?]	22	59*	-3
c1ccc(Cc2nn3c(-c4ccncc4)nnc3s2)cc1	4	1.2	-11	81	-22	3
Cc1ccc(CNC(=O)[C@H]2C[C@@H]2[C@H](NP(=O)(c2ccccc2)c2ccccc2)c2ccccc2)c(F)c1F	.	1.2	.	.	.	.
Cc1ccc(NC(=O)NNC(=O)C2CC(c3cccnc3)=NO2)cc1 (stereo not drawn)	.	.	.	.	.	6
N/C(Cc1ccc(Cl)cc1)=N\OC(=O)c1cccc2ccccc12	0	1.1	-6	93	-4	5
O=C(NCCN1CCOCC1)NC1(C(F)(F)F)Oc2ccccc2O1	4	1.2	1	617*[fluorescence artefact?]	2	-1
CSc1cccc(-n2c(C)cc(C(N)=O)c2C)c1	5	1	-7	121	0	16*
COc1ccc(C(=O)NCCCn2ccnc2)cc1	-2	1.1	4	122	-3	-2

Source: PubChem BioAssay
